Measurements published in PubChem BioAssay AID1159580 (chemical genetic matrix, 2015).
Several values for one entry are separate records, joined by “and”; a condition that tells them apart may be missing. Equal entries are not always repeated. The campaign covered roughly 5,500 compounds. About 2,000 (36%) were called active. Roughly 18% stayed inconclusive and do not appear here. Cut-off read from the data, not from the text of the source: active = normalized growth mostly below about 0.91 (no sharp cut-off); inconclusive = no clear call, values can overlap the other calls; inactive = mostly above about 0.92. This is one part of the list. Where a structure was tested more than once in an assay, its records may differ in their call.

Assay: chemical genetic growth profiling, strain panel (AID 1159580);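 note: tested at 20 µM; growth read once vehicle control cultures reached saturation at 30 °C; 1 = growth at the plate median or of vehicle wells; lower values mean less growth of the strain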
Conditions: growth OD

Measured: normalized growth

NCC(O)c1ccc(O)cc1 (stereo not given)
0.727 (active) and 1 (inactive): S. cerevisiae deletion strains, locus YMR263W, strain SAP30, stronger effect = lower value
inactive: S. cerevisiae deletion strains, locus YKL009W, strain mrt4, stronger effect = lower value 1.01 | S. cerevisiae deletion strains, locus YKL068W, stronger effect = lower value 0.984 | S. cerevisiae deletion strains, locus YKL085W, strain MDH1 (second series), stronger effect = lower value 0.989 | S. cerevisiae deletion strains, locus YKL085W, strain MDH1, stronger effect = lower value 0.989 | S. cerevisiae deletion strains, locus YKL160W, strain elf1, stronger effect = lower value 0.998 | S. cerevisiae deletion strains, locus YKL190W, strain CNB1, stronger effect = lower value 1 | S. cerevisiae deletion strains, locus YKR001C, strain vps1, stronger effect = lower value 0.967 | S. cerevisiae deletion strains, locus YKR026C, strain gcn3, stronger effect = lower value 0.998 | S. cerevisiae deletion strains, locus YKR091W, strain srl3, stronger effect = lower value 0.999 | S. cerevisiae deletion strains, locus YLL001W, strain dnm1, stronger effect = lower value 1 | S. cerevisiae deletion strains, locus YLL026W, stronger effect = lower value 0.99 | S. cerevisiae deletion strains, locus YLL041C, strain sdh2, stronger effect = lower value 1.01 | S. cerevisiae deletion strains, locus YLR027C, strain aat2, stronger effect = lower value 0.993 | S. cerevisiae deletion strains, locus YLR039C, strain RIC1, stronger effect = lower value 1.02 | S. cerevisiae deletion strains, locus YLR058C, strain SHM2, stronger effect = lower value 0.995 | S. cerevisiae deletion strains, locus YLR102C, strain apc9, stronger effect = lower value 0.972 | S. cerevisiae deletion strains, locus YLR113W, strain HOG1, stronger effect = lower value 1.02 | S. cerevisiae deletion strains, locus YLR221C, strain rsa3, stronger effect = lower value 1 | S. cerevisiae deletion strains, locus YLR258W, strain gsy2, stronger effect = lower value 1.01 | S. cerevisiae deletion strains, locus YLR262C, strain YPT6 (second series), stronger effect = lower value 0.983 | S. cerevisiae deletion strains, locus YLR262C, strain YPT6, stronger effect = lower value 1.06 | S. cerevisiae deletion strains, locus YLR268W, strain sec22, stronger effect = lower value 0.922 | S. cerevisiae deletion strains, locus YLR320W, strain mms22, stronger effect = lower value 1.04 | S. cerevisiae deletion strains, locus YLR330W, strain CHS5, stronger effect = lower value 0.996 | S. cerevisiae deletion strains, locus YLR342W, strain FKS1 (second series), stronger effect = lower value 1.03 | S. cerevisiae deletion strains, locus YLR342W, strain FKS1, stronger effect = lower value 0.981 | S. cerevisiae deletion strains, locus YLR357W, strain rsc2, stronger effect = lower value 0.973 | S. cerevisiae deletion strains, locus YLR370C, strain arc18, stronger effect = lower value 1.01 | S. cerevisiae deletion strains, locus YLR371W, strain rom2, stronger effect = lower value 0.981 | S. cerevisiae deletion strains, locus YLR384C, strain iki3, stronger effect = lower value 1 | S. cerevisiae deletion strains, locus YLR418C, strain cdc73, stronger effect = lower value 0.967 | S. cerevisiae deletion strains, locus YML016C, strain PPZ1, stronger effect = lower value 0.998 | S. cerevisiae deletion strains, locus YML032C, strain rad52, stronger effect = lower value 0.962 | S. cerevisiae deletion strains, locus YML120C, strain ndi1, stronger effect = lower value 1.01 | S. cerevisiae deletion strains, locus YML124C, strain tub3, stronger effect = lower value 0.99 | S. cerevisiae deletion strains, locus YMR058W, strain fet3, stronger effect = lower value 1.02 | S. cerevisiae deletion strains, locus YMR078C, strain ctf18, stronger effect = lower value 0.968 | S. cerevisiae deletion strains, locus YMR125W, strain sto1, stronger effect = lower value 0.993 | S. cerevisiae deletion strains, locus YMR129W, stronger effect = lower value 1.01 | S. cerevisiae deletion strains, locus YMR205C, strain PFK2, stronger effect = lower value 0.994 | S. cerevisiae deletion strains, locus YMR223W, strain ubp8, stronger effect = lower value 0.997 | S. cerevisiae deletion strains, locus YMR231W, strain pep5, stronger effect = lower value 0.995 | S. cerevisiae deletion strains, locus YMR307W, strain GAS1, stronger effect = lower value 0.985 | S. cerevisiae deletion strains, locus YNL067W, strain RPL9B, stronger effect = lower value 0.991 | S. cerevisiae deletion strains, locus YNL071W, strain lat1, stronger effect = lower value 1.01 | S. cerevisiae deletion strains, locus YNL128W, strain TEP1, stronger effect = lower value 0.993 | S. cerevisiae deletion strains, locus YNL153C, strain GIM3, stronger effect = lower value 0.991 and 1.02 | S. cerevisiae deletion strains, locus YNL175C, strain NOP13, stronger effect = lower value 1.01 | S. cerevisiae deletion strains, locus YNL183C, strain NPR1, stronger effect = lower value 0.918 | S. cerevisiae deletion strains, locus YNL197C, strain WHI3, stronger effect = lower value 1.04 | S. cerevisiae deletion strains, locus YNL209W, strain ssb2, stronger effect = lower value 1.02 | S. cerevisiae deletion strains, locus YNL224C, strain SQS1, stronger effect = lower value 1.01 | S. cerevisiae deletion strains, locus YNL233W, strain BNI4, stronger effect = lower value 0.977 | S. cerevisiae deletion strains, locus YNL248C, strain rpa49, stronger effect = lower value 1.02 | S. cerevisiae deletion strains, locus YNL250W, strain rad50, stronger effect = lower value 0.976 | S. cerevisiae deletion strains, locus YNL271C, strain bni1, stronger effect = lower value 0.967 | S. cerevisiae deletion strains, locus YNL298W, strain CLA4, stronger effect = lower value 0.966 | S. cerevisiae deletion strains, locus YNL307C, strain MCK1, stronger effect = lower value 0.985 | S. cerevisiae deletion strains, locus YNL322C, strain KRE1 (second series), stronger effect = lower value 1 | S. cerevisiae deletion strains, locus YNL322C, strain KRE1, stronger effect = lower value 0.999 and 1.02 | S. cerevisiae deletion strains, locus YNR049C, strain mso1, stronger effect = lower value 1 | S. cerevisiae deletion strains, locus YNR052C, strain pop2, stronger effect = lower value 0.982 | S. cerevisiae deletion strains, locus YOL006C, strain TOP1, stronger effect = lower value 0.943 | S. cerevisiae deletion strains, locus YOL147C, strain pex11, stronger effect = lower value 0.976 | S. cerevisiae deletion strains, locus YOR001W, strain rrp6, stronger effect = lower value 0.989 | S. cerevisiae deletion strains, locus YOR061W, strain CKA2, stronger effect = lower value 0.991 | S. cerevisiae deletion strains, locus YOR069W, strain VPS5, stronger effect = lower value 0.995 | S. cerevisiae deletion strains, locus YOR070C, strain gyp1, stronger effect = lower value 1 | S. cerevisiae deletion strains, locus YOR080W, strain dia2, stronger effect = lower value 0.985 | S. cerevisiae deletion strains, locus YOR083W, strain WHI5 (second series), stronger effect = lower value 1.01 | S. cerevisiae deletion strains, locus YOR083W, strain WHI5, stronger effect = lower value 0.977 | S. cerevisiae deletion strains, locus YOR106W, strain vam3, stronger effect = lower value 1.02 | S. cerevisiae deletion strains, locus YOR136W, strain idh2, stronger effect = lower value 0.982 | S. cerevisiae deletion strains, locus YOR144C, strain elg1, stronger effect = lower value 0.976 | S. cerevisiae deletion strains, locus YOR184W, strain ser1, stronger effect = lower value 0.971 | S. cerevisiae deletion strains, locus YOR231W, strain MKK1, stronger effect = lower value 1.01 | S. cerevisiae deletion strains, locus YOR265W, strain rbl2, stronger effect = lower value 1 | S. cerevisiae deletion strains, locus YOR270C, strain vph1, stronger effect = lower value 1.06 | S. cerevisiae deletion strains, locus YOR290C, strain snf2, stronger effect = lower value 1 | S. cerevisiae deletion strains, locus YOR316C, strain cot1, stronger effect = lower value 0.974 | S. cerevisiae deletion strains, locus YPL051W, strain arl3, stronger effect = lower value 0.995 | S. cerevisiae deletion strains, locus YPL055C, strain LGE1, stronger effect = lower value 1.02 and 1.01 | S. cerevisiae deletion strains, locus YPL078C, strain atp4, stronger effect = lower value 1.01 | S. cerevisiae deletion strains, locus YPL106C, strain sse1, stronger effect = lower value 0.971 | S. cerevisiae deletion strains, locus YPL240C, strain hsp82, stronger effect = lower value 1 | S. cerevisiae deletion strains, locus YPL241C, strain CIN2, stronger effect = lower value 1 and 1.01 | S. cerevisiae deletion strains, locus YPL256C, strain CLN2, stronger effect = lower value 0.97 | S. cerevisiae deletion strains, locus YPR119W, strain clb2, stronger effect = lower value 0.968 | S. cerevisiae deletion strains, locus YPR141C, strain kar3, stronger effect = lower value 0.976 | S. cerevisiae deletion strains, locus YPR163C, strain tif3, stronger effect = lower value 0.971 | S. cerevisiae deletion strains, locus YPR167C, strain met16, stronger effect = lower value 0.974 | S. cerevisiae deletion strains, strain wtn01, stronger effect = lower value 0.969 | S. cerevisiae strains, strain wild type, stronger effect = lower value 1
active: S. cerevisiae deletion strains, locus YOL012C, strain htz1 2.07 [resistant]
